B2AR arrestin: beta2AR (human) beta-arrestin recruitment activity; AID 492947; P07550; 330,000 compounds, 0.02% hits; beta-arrestin recruitment to beta2AR, cell-based reporter; Potency, µM (doses to about 46.1 µM), usual class: activators; note: nearly all actives have a fitted effect of over 65% in size
RORgamma inh: ROR gamma (mouse) transcription inhibition; Potency, µM (series often up to 53.6 µM), hits mostly inhibitors; Drosophila S2 Gal4-RORgamma UAS-luciferase reporter, 20 h; 310,000 compounds, 5.4% hits; P51450; note: nearly all actives have a fitted effect of over 60% in size
Target sequence (P51450 whole entry, looked up, the tested form may be a part): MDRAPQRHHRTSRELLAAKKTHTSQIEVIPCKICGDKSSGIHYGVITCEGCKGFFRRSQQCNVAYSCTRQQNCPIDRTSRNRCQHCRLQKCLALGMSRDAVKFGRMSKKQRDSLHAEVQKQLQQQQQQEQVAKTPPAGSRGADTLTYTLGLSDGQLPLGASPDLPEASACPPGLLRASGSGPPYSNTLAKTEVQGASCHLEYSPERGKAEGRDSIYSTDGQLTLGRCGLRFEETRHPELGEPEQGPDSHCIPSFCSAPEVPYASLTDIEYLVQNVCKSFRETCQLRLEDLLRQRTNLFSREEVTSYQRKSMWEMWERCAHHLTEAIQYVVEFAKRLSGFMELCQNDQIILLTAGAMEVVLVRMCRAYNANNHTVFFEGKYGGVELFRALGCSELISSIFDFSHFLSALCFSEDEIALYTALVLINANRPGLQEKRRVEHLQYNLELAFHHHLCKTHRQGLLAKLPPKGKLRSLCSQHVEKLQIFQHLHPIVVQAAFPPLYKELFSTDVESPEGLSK
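Luciferase reporter read in Schneider cells carrying Gal4-RORγ (mouse) and UAS-Photinus luciferase; cells given compound 1 h before 700 uM copper sulfate induction, then incubated 20 h at ambient temperature.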
Gal4-VP16 FLuc: inhibits Gal4-VP16 luciferase reporter, ROR gamma counter-screen; Drosophila S2 Gal4-VP16 UAS-luciferase, luminescence, 20 h; Potency, µM (titrated, usually from 53.6 µM), actives largely listed as inhibitors; 310,000 compounds, 3.5% hits; AID 2546;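 note: Gal4-VP16 expression switched on by copper sulfate through the metallothionein promoter; nearly all actives have a fitted effect of over 50% in size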
NPSR antag: neuropeptide S receptor (human) antagonism, cAMP; AID 1461; Potency, µM (highest dose often 38.3 µM), most hits filed as inhibitors; 220,000 compounds, 1% hits; CHO-NPSR cells, cAMP TR-FRET, antagonist mode; Q6W5P4; note: nearly all actives have a fitted effect of over 50% in size
Large screens that a line does not name were inactive. Rows were chosen to be rich in hits. Some 5.7% of all compounds tested hit in one or more screens of this group. Calls come from the whole dose curve; as a rule, active = well fitted curve in the direction sought with a large enough effect; inconclusive = small, poorly fitted or top-dose-only effect, or another doubt; inactive = no such curve, though single readings can be large; an effect the other way counts as inactive or inconclusive.

C[C@H](NC(=O)c1nc[nH]c1C(=O)N[C@@H](C)c1ccccc1)C(=O)OC(C)(C)C	RORgamma inh 2.8µM, Gal4-VP16 FLuc 6.3µM
c1ccc(CN2CCN(c3nc(-c4ccccn4)nc4ccccc34)CC2)cc1	RORgamma inh 1.4µM, Gal4-VP16 FLuc 2.8µM
O=C(O)[C@H](Cc1ccccc1)NC(=O)N1CCOCC1	RORgamma inh 5µM
CC(NC(=S)Nc1ccc(OC(F)F)c(Cl)c1)C(C)(C)C (centres undefined)	RORgamma inh 2.82µM, Gal4-VP16 FLuc 12.6µM
C=CCc1cccc(/C=N/n2cnnc2)c1O	RORgamma inh 7.08µM
COc1ccccc1Cn1c(=S)[nH]c2cc(C(=O)NC(C)C)ccc2c1=O	none (no result: NPSR antag)
COc1ccc(CCn2c(C)c(C(C)=O)c(C(C)=O)c2C)cc1OC	none
CC(C)(C)C(=O)Nc1ccc(/C=C/C(=O)c2ccco2)cc1	RORgamma inh 10µM (no result: NPSR antag)
N#CCCn1c(=S)[nH]c2ccccc21	none
CC[C@H](C)C(N)c1cn([C@@H](CC(N)=O)C(=O)N2CCNCC2)nn1 (some centres undefined)	none (no result: RORgamma inh, Gal4-VP16 FLuc, NPSR antag)
Cc1ccccc1/C=N/Nc1nc2ccccc2c(=O)n1O	RORgamma inh 7.1µM, Gal4-VP16 FLuc inconclusive
Cc1cc(=O)oc(C)c1C(=O)Nc1cccc(F)c1	none
Cc1cc(C(=O)NNC(=S)NC2CCCCC2)cs1	RORgamma inh 3.2µM, Gal4-VP16 FLuc inconclusive (no result: NPSR antag)
CC(C)CO/N=C1/C[C@@H](O)[C@@H](O)[C@@H]2[C@@H]3C(=O)N(C4CCCCC4)C(=O)[C@H]3CC[C@H]12	none (no result: B2AR arrestin, NPSR antag)
CN(C)C(=S)NC(=NCc1ccc([N+](=O)[O-])cc1)c1ccccc1	RORgamma inh 20µM (no result: NPSR antag)
S=C(Nc1ccccn1)Nc1ccccc1Cl	NPSR antag inconclusive
C=CCc1cccc(C=Nc2ccc(Br)cc2)c1O	none
CCOC(=O)N1N=C(C)CC1(O)c1ccccc1 (centres undefined)	none
Cc1ccc(S(=O)(=O)NCC2CCC(C(=O)NCc3cccnc3)CC2)cc1 (centres undefined)	none
CCOC(=O)/C(=C\Nc1ccccc1C(F)(F)F)Sc1ncc(C(F)(F)F)cc1Cl	NPSR antag inconclusive
CCCOc1ncnc2c1[nH]c1ccc(OC)cc12	none
O=C(NC(=S)Nc1ccccc1N1CCCCC1)c1ccccc1	RORgamma inh 1.4µM, Gal4-VP16 FLuc 7.9µM, NPSR antag inconclusive
O=C(NNC(=S)NC1CCCCC1)c1ccccc1O	RORgamma inh 14µM
C=CCC(C)(O)c1ccc(OC)cc1 (centres undefined)	none (no result: B2AR arrestin, NPSR antag)
COc1cccc(NC(=S)N2CCCN(Cc3ccc(F)cc3)C2)c1	RORgamma inh 3.55µM, Gal4-VP16 FLuc inconclusive
COc1ccc2nc(-c3ccco3)c(-c3ccco3)nc2c1	RORgamma inh inconclusive
COc1cccc(Cn2c(NCc3ccco3)nc3c2c(=O)n(C)c(=O)n3C)c1	Gal4-VP16 FLuc 2.8µM
CCCc1ncc(C(O)(c2ccccc2)c2ccc(C)cc2)n1C (centres undefined)	RORgamma inh inconclusive
Nc1ccc(C(=O)N/N=C\c2ccc(OC(=O)c3ccccc3Cl)cc2)cc1	none (no result: NPSR antag)
COc1cccc2cc(C(=O)C3=C(O)C(=O)N(Cc4ccco4)C3c3cccnc3)oc12 (centres undefined)	NPSR antag 7.9µM
CCC(=O)Nc1cccc(C(=O)/C=C/c2ccccc2)c1	RORgamma inh 15.8µM, Gal4-VP16 FLuc inconclusive
CCOC(=O)/C(=N/Nc1ccccc1)Sc1nnc(CCc2ccccc2)n1-c1ccccc1	RORgamma inh 4.5µM, Gal4-VP16 FLuc 7.1µM
CC(=O)Nc1nc(-c2ccc([N+](=O)[O-])cc2)cs1	RORgamma inh inconclusive
Cc1noc2ncnc(Sc3ccc(Br)cc3)c12	RORgamma inh 3.98µM, Gal4-VP16 FLuc 11.2µM
Cc1cnc(NC(=O)c2cc3c(C)nn(-c4ccccc4)c3s2)s1	RORgamma inh 0.89µM, Gal4-VP16 FLuc 1.1µM
Cc1ccc(CN2CCN(C/C(Cl)=C/c3ccccc3)CC2CCO)o1 (centres undefined)	none
C=C(C)Cn1c(CN(C)Cc2ccccc2)nc2c1c(=O)n(C)c(=O)n2C	RORgamma inh inconclusive, Gal4-VP16 FLuc inconclusive (no result: NPSR antag)
C/C(=N\NC(=O)C1CC1)c1ccc(Cl)cc1	none
O=S(=O)(C/C(=C/CO)S(=O)(=O)c1ccccc1)c1ccccc1	RORgamma inh 4µM, Gal4-VP16 FLuc 4.5µM
CN1CCN(CCc2ccc(Cl)c(Cl)c2)CC1	none (no result: B2AR arrestin, NPSR antag)

Screens: PubChem, National Center for Advancing Translational Sciences (NCATS)
